The structures appear in SMILES notation. Unmarked numbers belong to inactive results. Inconclusive results are not listed. Active and inactive are the calls of the source. Unless noted, the call rests on the fitted dose curve; in most records, active means well fitted curve in the direction sought with a large enough effect in the repeat runs; inconclusive means weak or mixed curves; inactive means no such curve, though single readings can be large; an effect the other way counts as inactive or inconclusive.

Test [1] concerns the target Thyrotropin-releasing hormone receptor (Homo sapiens) (UniProt P34981). Kind of test: qHTS assay to identify small molecule agonists of the thyrotropin-releasing hormone receptor (TRHR) signaling pathway (AID 1346891; calls by dose curve;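 further: HEK293 cells expressing TRHR with calcium dye readout; series mostly up to about 58 µM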). The procedure, abridged: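 Cells: TRHR-Hek293, seeded and incubated 18 h. Dye loading: 2 h at 37 °C. Compound added from DMSO stock by pin tool. Read-out: kinetic calcium fluorescence over 3 min.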
(In general: Quantitative high-throughput screening tests each substance at several concentrations.)

Test [2] in a line: Human pregnane X receptor (PXR) small molecule agonists, qHTS cell viability counter screen (AID 1346977). Further: nearly all actives have a fitted effect of over 50% in size. Further: potency means the concentration at half of the fitted maximal effect. The essentials:
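Cytotoxicity counter screen run in the same wells as the PXR luciferase assay, using PXR-Luc HepG2 cells in charcoal-stripped serum medium. Viability: CellTiter-Fluor fluorescence after 24hr compound treatment.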

Test [3] can be described thus: Caspase-3/7 induction in HepG2 cells by small molecules, qHTS assay (AID 1346978). Further: nearly all actives have a fitted effect of over 15% in size. The procedure, abridged:
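Wild-type HepG2 cells (2,000/well) were settled 5 h at 37 C, 5% CO2, then exposed to compounds in DMSO for 17 h. Caspase-3/7 activity was read by luminescence 30 min after adding Caspase-Glo 3/7 reagent at room temperature.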

Test [4] in a line: Caspase-3/7 induction in CHO-K1 cells by small molecules, qHTS assay (AID 1346980). Further: nearly all actives have a fitted effect of over 15% in size. The essentials: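 Wild-type cells were seeded at 1,500 per well and settled 5 hr at 37 C, 5% CO2, then exposed to DMSO-dissolved compounds for 17 hr. Caspase-Glo 3/7 reagent was added, and luminescence was read after 30min at room temperature.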
A short description of test [5]: Caspase-3/7 induction in HepG2 cells by small molecules, qHTS cell viability counter screen (AID 1346981). Further: series mostly up to about 92 µM; nearly all actives have a fitted effect of over 30% in size. The essentials:
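HepG2, WT, 2,000 cells/well; 5 hr pre-incubation 37 C/5% CO2; compound pin-transferred from DMSO; 16 hr exposure; CellTiter-Fluor, 1 hr; fluorescence read.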

In test [6] the target is Nuclear receptor subfamily 1 group I member 2 (Homo sapiens) (UniProt O75469). Kind of test: Human pregnane X receptor (PXR) small molecule agonists, qHTS assay (AID 1346982). Further: nearly all actives have a fitted effect of over 35% in size. Further: potency means the concentration at half of the fitted maximal effect. The procedure, abridged: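 Luciferase signal from ONE-Glo (30 min, room temperature) measured activation of hPXR-driven CYP3A4 reporter expression in PXR-Luc HepG2 cells treated with compounds for 24 hr at 37 C.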

The target of test [7] is Acetylcholinesterase (Homo sapiens) (UniProt P22303). Kind of test: Acetylcholinesterase (AChE) small molecule antagonists: colormetric cell-based qHTS assay (AID 1347395; calls by dose curve; further: nearly all actives have a fitted effect of over 30% in size; further: potency means the concentration at half of the fitted maximal effect). The procedure, abridged: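 Cells (SH-SY5Y, 2,000 per well) are seeded and left overnight at 37 C. Compound is added for 30 min, then DTNB and acetylthiocholine for a further 90 min at 37 C before absorbance-based thiocholine detection.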

Test [8] shares this target. Kind of test: Acetylcholinesterase (AChE) small molecule antagonists: enzyme-based qHTS assay (AID 1347397; calls by dose curve; further: nearly all actives have a fitted effect of over 55% in size). To be noted: Potency: AChE enzyme activity inhibition; outcome: AChE enzyme activity inhibition. The procedure, abridged: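 Recombinant human AChE, dispensed at 50 mU/mL, was preincubated with Tox21 10K compounds or DMSO vehicle for 30 min at room temperature. DTNB plus acetylthiocholine was then added, and thiocholine was measured colorimetrically after a further 10 min.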

Test [9] has the same target. Kind of test: Acetylcholinesterase (AChE) small molecule antagonists: fluorescence cell-based qHTS assay (AID 1347398; calls by dose curve; further: nearly all actives have a fitted effect of over 50% in size). To be noted: Potency: AChE activity; outcome: AChE activity. The essentials: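 Human SH-SY5Y cells were plated overnight at 37 C, exposed to compound for 30 min at 37 C, 5% CO2, then given acetylthiocholine plus Thiolite Green for 40 min at room temperature; thiocholine fluorescence (Ex/Em 490/520 nm) reports endogenous AChE activity.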

Test [10] has the same target. Kind of test: Acetylcholinesterase (AChE) small molecule antagonists: enzyme-based qHTS assay with human liver microsomes (AID 1347399; calls by dose curve; further: nearly all actives have a fitted effect of over 60% in size). Particulars: Potency: qHTS inhibition; outcome: qHTS inhibition. The essentials: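 Recombinant human AChE (50 mU/mL in the enzyme mix) and human liver microsomes (0.25 mg/mL final) were preincubated with compound and NADPH (0.25 mg/mL final) for 30 min at 37 C. Acetylthiocholine/DTNB was then added; thiocholine was read colorimetrically after 10 min at room temperature.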

The target in test [11] is Cytochrome P450 2C19 (Homo sapiens) (UniProt P33261). Kind of test: Cytochrome P450 Family 2 Subfamily C Member 19 (CYP2C19) small molecule antagonists: luciferase reporter qHTS assay (AID 1671197). Further: series mostly up to about 120 µM; nearly all actives have a fitted effect of over 65% in size. The procedure, abridged:
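Compounds were tested on CYP2C19 activity via proluciferin conversion to luciferin. The 37C, 1 h reaction followed NADPH addition; detection reagent stopped it.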
Background: In a reporter assay the amount or activity of a reporter protein is the signal.

Test [12] has as its target Cytochrome P450 2C9 (Homo sapiens) (UniProt P11712). Kind of test: Cytochrome P450 Family 2 Subfamily C Member 9 (CYP2C9) small molecule antagonists: luciferase reporter qHTS assay (AID 1671198). Further: series mostly up to about 120 µM; nearly all actives have a fitted effect of over 50% in size. The procedure, abridged:
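CYP2C9 activity was measured with a P450-Glo proluciferin substrate. Enzyme–substrate mix was held with compound for 10 min at room temperature, then NADPH regeneration solution was added for 1 h at 37C. Luciferin product was read as luminescence.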

Test [13] concerns the target Cytochrome P450 1A2 (Homo sapiens) (UniProt P05177). Kind of test: Cytochrome P450 Family 1 Subfamily A Member 2 (CYP1A2) small molecule antagonists: luciferase reporter qHTS assay (AID 1671199). Further: nearly all actives have a fitted effect of over 50% in size. Further: potency means the concentration at half of the fitted maximal effect. The essentials:
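P450-Glo CYP1A2, 1536-well qHTS: enzyme/proluciferin substrate + cpd (DMSO), 10 min RT; NADPH regen, 1 h RT; detection reagent, 20 min; luminescence, RLU.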

The target in test [14] is Voltage-gated inwardly rectifying potassium channel KCNH2 (Homo sapiens) (UniProt Q12809). Kind of test: Human Ether-a-go-go-Related Gene (hERG) channel small molecule antagonists: fluorescence cell-based qHTS assay (AID 1671200). The essentials: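 Fluorescence at 540 nm emission (480 nm excitation) was recorded kinetically for 2 min at 1-second intervals once the thallium-containing stimulus reached cells previously loaded with FluxOR II dye.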
On the technique in general: The hERG channel carries a current that helps repolarise heart muscle cells.

Test [15] deals with Cytochrome P450 2D6 (Homo sapiens) (UniProt P10635). Kind of test: Cytochrome P450 Family 2 Subfamily D Member 6 (CYP2D6) small molecule antagonists: luciferase reporter qHTS assay (AID 1671196). Further: nearly all actives have a fitted effect of over 50% in size. Further: potency means the concentration at half of the fitted maximal effect. The essentials: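 Read-out is luminescence from luciferin formed by CYP2D6 turnover of a proluciferin substrate, recorded as relative luminescence units. Reactions ran 1 h at room temperature after NADPH regeneration solution was added.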

For test [16], the target named is Cytochrome P450 3A4 (Homo sapiens) (UniProt P08684). Kind of test: Cytochrome P450 Family 3 Subfamily A Member 4 (CYP3A4) small molecule antagonists: luciferase reporter qHTS assay (AID 1671201). Further: nearly all actives have a fitted effect of over 50% in size. Further: potency means the concentration at half of the fitted maximal effect. The essentials: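 qHTS, 1536-well. CYP3A4 + proluciferin substrate, cpd 10 min RT → NADPH regen 1 h RT → detection reagent 20 min → luminescence (RLU). Ketoconazole positive control.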

The nature of test [17]: Caspase-3/7 induction in CHO-K1 cells by small molecules, qHTS cell viability counter screen (AID 1346979). Further: nearly all actives have a fitted effect of over 35% in size. Further: potency means the concentration at half of the fitted maximal effect. The procedure, abridged: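 Cytotoxicity counter screen run in parallel with the caspase-3/7 assay: CHO-K1 cells, 16hr compound treatment at 37C, then CellTiter-Fluor for 1hr before fluorescence reading.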
Test [18] deals with Nuclear receptor subfamily 1 group I member 2 (Rattus norvegicus) (UniProt Q9R1A7). Kind of test: Rat pregnane X receptor (rPXR) activation by small molecules, qHTS assay (AID 1346983). Further: nearly all actives have a fitted effect of over 20% in size. To be noted: rPXR luciferase reporter cells, One-Glo luminescence, 24 h; stronger effect = higher value. The essentials: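 Cell-based rPXR luciferase reporter assay, 2,000 cells per well, rested 5hr at 37 C before compound addition in DMSO, then 24 hr at 37 C. One-Glo reagent was added and luminescence read after 30 min at room temperature.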

Test [19] deals with Nuclear receptor subfamily 1 group I member 2 (Homo sapiens) (UniProt O75469). Kind of test: Human pregnane X receptor (PXR) activation by small molecules, qHTS assay (AID 1346985). Further: nearly all actives have a fitted effect of over 40% in size. Further: potency means the concentration at half of the fitted maximal effect. The procedure, abridged: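 DPX-2 cells (HepG2 co-transfected with a PXR response element and a CYP3A4-promoter luciferase construct) were seeded at 2,000 per well, rested 5 hr at 37C, then exposed to DMSO-dissolved compounds for 24 hr. Activation was read as luciferase luminescence.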
On the % scale 0 is the no-effect control and ±100 the full control effect.

Sequence of Cytochrome P450 3A4 (Homo sapiens) (P08684 whole entry, looked up): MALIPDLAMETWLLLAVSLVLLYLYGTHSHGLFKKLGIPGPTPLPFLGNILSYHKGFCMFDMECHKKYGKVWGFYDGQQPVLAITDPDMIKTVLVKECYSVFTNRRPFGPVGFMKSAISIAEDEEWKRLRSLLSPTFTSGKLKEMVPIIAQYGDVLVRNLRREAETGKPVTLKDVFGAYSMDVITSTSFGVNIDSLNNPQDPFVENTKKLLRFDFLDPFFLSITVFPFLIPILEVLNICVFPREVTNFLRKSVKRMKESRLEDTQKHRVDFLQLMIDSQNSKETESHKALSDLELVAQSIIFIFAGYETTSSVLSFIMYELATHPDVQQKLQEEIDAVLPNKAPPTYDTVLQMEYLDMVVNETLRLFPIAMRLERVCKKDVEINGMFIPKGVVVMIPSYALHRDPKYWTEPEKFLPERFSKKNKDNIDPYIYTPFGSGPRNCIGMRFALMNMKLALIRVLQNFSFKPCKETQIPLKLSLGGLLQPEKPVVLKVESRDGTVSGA
Sequence of Voltage-gated inwardly rectifying potassium channel KCNH2 (Homo sapiens) (Q12809 whole entry, looked up): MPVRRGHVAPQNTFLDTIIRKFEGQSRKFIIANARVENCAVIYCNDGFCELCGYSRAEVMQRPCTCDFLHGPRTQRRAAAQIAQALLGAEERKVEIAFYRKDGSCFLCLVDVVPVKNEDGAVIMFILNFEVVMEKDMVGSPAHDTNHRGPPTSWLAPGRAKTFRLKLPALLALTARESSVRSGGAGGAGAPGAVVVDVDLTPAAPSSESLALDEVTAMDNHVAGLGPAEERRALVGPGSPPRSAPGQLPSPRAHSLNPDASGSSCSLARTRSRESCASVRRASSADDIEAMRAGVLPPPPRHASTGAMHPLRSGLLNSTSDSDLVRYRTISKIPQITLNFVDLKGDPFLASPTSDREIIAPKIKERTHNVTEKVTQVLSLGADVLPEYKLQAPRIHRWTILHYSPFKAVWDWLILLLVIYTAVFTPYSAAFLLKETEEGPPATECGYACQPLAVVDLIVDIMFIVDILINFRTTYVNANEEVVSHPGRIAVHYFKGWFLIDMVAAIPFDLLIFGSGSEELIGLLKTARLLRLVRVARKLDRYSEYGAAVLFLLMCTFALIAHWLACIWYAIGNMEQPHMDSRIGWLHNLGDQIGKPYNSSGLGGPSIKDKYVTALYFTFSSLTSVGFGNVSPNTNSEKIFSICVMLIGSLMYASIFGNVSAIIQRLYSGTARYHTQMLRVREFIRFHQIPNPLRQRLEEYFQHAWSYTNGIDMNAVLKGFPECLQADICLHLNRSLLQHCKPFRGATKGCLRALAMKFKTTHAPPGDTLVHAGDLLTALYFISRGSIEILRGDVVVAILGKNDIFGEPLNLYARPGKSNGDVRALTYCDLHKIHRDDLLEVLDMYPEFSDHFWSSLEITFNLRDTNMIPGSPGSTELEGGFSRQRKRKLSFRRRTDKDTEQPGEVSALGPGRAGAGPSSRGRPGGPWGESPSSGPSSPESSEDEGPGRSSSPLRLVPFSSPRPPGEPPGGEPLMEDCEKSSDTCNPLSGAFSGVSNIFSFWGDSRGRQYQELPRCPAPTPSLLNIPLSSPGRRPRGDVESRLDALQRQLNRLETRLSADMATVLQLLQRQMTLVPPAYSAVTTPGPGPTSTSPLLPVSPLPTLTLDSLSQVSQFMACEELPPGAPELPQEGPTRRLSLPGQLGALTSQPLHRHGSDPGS
Sequence of Nuclear receptor subfamily 1 group I member 2 (Homo sapiens) (O75469 whole entry, looked up): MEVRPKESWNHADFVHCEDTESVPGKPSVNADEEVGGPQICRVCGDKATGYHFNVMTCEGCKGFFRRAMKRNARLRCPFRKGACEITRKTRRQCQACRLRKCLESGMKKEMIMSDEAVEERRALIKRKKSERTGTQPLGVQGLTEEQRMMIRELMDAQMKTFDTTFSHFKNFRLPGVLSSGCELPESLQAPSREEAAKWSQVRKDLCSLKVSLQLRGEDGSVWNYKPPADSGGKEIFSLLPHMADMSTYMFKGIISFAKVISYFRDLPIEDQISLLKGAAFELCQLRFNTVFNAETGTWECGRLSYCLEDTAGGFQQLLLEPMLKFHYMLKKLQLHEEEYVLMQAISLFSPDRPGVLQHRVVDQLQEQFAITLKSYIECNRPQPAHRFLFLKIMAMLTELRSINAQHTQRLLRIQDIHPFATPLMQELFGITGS
Sequence of Thyrotropin-releasing hormone receptor (Homo sapiens) (P34981 whole entry, looked up): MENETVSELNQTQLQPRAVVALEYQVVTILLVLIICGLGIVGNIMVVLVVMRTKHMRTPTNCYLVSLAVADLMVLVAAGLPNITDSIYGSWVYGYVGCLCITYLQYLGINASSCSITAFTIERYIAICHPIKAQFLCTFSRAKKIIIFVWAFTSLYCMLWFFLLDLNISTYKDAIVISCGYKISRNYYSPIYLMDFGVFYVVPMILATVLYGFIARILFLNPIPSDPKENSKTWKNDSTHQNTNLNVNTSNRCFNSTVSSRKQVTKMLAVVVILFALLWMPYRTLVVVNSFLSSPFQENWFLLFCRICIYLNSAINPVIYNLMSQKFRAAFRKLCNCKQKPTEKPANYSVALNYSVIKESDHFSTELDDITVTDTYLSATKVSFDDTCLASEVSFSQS
Sequence of Cytochrome P450 2C19 (Homo sapiens) (P33261 whole entry, looked up): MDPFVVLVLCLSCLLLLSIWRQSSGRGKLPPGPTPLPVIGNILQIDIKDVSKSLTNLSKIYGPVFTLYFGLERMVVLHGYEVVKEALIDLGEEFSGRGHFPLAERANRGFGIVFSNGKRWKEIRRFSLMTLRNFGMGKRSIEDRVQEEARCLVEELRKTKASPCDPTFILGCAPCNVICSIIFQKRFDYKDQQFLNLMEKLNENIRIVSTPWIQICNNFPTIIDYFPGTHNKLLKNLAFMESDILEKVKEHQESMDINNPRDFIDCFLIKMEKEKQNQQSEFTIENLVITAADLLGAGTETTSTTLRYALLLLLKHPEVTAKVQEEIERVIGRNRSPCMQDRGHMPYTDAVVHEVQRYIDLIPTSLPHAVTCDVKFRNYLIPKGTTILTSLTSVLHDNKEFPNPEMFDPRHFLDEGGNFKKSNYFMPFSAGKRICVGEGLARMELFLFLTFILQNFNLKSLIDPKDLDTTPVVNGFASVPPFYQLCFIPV
Sequence of Cytochrome P450 1A2 (Homo sapiens) (P05177 whole entry, looked up): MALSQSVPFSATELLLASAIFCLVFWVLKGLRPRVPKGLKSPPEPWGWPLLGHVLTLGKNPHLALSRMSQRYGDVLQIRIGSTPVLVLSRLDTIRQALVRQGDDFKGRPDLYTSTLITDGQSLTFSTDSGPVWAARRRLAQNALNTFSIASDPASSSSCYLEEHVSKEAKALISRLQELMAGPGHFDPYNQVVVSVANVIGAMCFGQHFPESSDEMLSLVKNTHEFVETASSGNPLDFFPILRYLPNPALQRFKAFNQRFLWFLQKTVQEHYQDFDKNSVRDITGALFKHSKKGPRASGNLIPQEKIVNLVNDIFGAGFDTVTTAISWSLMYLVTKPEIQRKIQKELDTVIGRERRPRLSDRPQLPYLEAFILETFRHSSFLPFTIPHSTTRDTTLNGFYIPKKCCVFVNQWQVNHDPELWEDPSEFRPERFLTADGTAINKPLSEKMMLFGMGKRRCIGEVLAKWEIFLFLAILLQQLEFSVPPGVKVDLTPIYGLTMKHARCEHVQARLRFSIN
Sequence of Acetylcholinesterase (Homo sapiens) (P22303 whole entry, looked up): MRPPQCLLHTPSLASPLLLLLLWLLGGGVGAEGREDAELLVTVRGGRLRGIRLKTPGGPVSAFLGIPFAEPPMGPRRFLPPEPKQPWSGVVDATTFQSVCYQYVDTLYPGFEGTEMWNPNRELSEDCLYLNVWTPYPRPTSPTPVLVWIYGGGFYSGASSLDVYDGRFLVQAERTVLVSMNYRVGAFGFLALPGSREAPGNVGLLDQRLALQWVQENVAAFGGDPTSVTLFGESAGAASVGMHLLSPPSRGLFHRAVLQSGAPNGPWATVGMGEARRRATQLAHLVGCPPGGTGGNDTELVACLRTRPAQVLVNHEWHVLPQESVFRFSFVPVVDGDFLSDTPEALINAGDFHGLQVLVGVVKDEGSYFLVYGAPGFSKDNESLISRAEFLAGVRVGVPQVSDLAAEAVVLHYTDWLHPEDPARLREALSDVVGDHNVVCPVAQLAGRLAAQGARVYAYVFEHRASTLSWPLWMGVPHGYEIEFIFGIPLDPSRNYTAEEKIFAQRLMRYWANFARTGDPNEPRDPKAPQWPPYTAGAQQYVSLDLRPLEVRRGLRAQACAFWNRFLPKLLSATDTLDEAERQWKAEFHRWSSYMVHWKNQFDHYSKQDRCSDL
Sequence of Cytochrome P450 2D6 (Homo sapiens) (P10635 whole entry, looked up): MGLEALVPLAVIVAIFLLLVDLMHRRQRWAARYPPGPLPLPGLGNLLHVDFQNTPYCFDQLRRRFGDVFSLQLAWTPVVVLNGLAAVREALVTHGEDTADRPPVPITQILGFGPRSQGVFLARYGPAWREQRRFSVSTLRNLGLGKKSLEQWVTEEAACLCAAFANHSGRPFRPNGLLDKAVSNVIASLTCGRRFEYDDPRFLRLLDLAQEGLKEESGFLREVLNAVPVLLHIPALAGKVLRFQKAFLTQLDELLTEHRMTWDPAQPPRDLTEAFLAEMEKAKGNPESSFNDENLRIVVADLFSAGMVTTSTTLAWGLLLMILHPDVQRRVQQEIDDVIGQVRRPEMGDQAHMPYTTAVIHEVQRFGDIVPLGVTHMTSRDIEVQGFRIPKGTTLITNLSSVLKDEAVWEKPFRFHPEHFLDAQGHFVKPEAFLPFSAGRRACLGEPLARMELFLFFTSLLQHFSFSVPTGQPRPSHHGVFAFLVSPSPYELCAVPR

With `Clc1ccc(C(Cl)(Cl)Cl)cn1`, the compound was classed as inactive in [1], in test [3] and in test [4]. Besides, the Potency result in [2], in test [5], in [6], in test [7], in [8] and in test [9] was “inactive” throughout. For the same compound, the Potency entry in [10], in test [11], in test [12] and in test [14] was “inactive” in each case. Also, in test [13], the Potency is 7.96 µM (active).
`N#CN=C1SCCN1Cc1ccc(Cl)nc1`: the compound was classed as inactive in [1], in test [3] and in test [4]. Further, the Potency entry in test [2], in [5], in test [8], in test [9], in [10] and in [11] was “inactive” throughout. For the same compound, the Potency entry in test [14] and in [16] was “inactive” each time. Besides, the Potency in [7] is 35.6 µM (active); in test [15], 39.9 µM (active).
`O=C(Cl)CCl`: the call in test [1], in [3] and in [4] was inactive. In addition, the Potency result in [2], in [5], in test [6], in test [7], in test [8] and in test [9] was “inactive” each time. Also, the Potency entry in test [12], in test [14] and in [16] was “inactive” throughout. Besides, the Potency in [15] was 71.4 µM (active).
As for `Cc1cccc2sc3nncn3c12`, the outcome in [1], in test [3] and in test [4] was inactive. Besides, the Potency result in test [2], in [5], in test [8], in test [10], in [11] and in test [12] was “inactive” in each case. Besides, in [14], the Potency entry was “inactive”. In addition, the Potency in [6] is 34.4 µM (active); in test [7], 39.9 µM (active); in test [15], 15.9 µM (active); in test [13], 31.7 µM (active); in test [16], 20 µM (active).
As for `Cn1c(N)nc2c3cccnc3ccc21`, the result in test [1] and in [4] was inactive. In addition, the Potency in test [2] was 26 µM (active); in [17], 51.8 µM (active); in test [6], 51.8 µM (active); in test [13], 16.9 µM (active). The Potency result in test [8], in [10], in [11], in test [12], in test [14] and in [16] was “inactive” throughout.
Turning to `CC1=C2[C@H]3OC(=O)[C@@H](C)[C@@H]3CC[C@@]2(C)C=CC1=O`, the call in test [1] and in test [4] was inactive. Besides, the Potency entry in [2], in test [5], in test [7], in test [8], in test [9] and in test [11] was “inactive” in each case. Further, the Potency entry in test [13] and in test [14] was “inactive” throughout. Besides, the Potency is 7.5 µM (active) in test [6] and 2.82 µM (active) in test [19]. Moreover, in test [18], the max activation was 8.61%.
On to `CNC(=O)NC(O)C(Cl)(Cl)Cl` (stereo not given), for which the compound was classed as inactive in test [1] and in test [4]. The Potency result in [2], in test [5], in test [6], in test [19], in test [7] and in [8] was “inactive” throughout. The Potency entry in test [9], in test [15], in test [11], in test [12], in [13] and in [14] was “inactive” in each case. In test [16], the Potency entry is “inactive”. Further, the max activation in [18] is -4.06%.
With `CC(=O)CN(CC(C)=O)N=O`, the compound was called inactive in test [1] and in test [4]. For the same compound, the Potency result in test [2], in [17], in [5], in test [6], in test [7] and in test [9] was “inactive” each time. The Potency entry in test [10], in [15], in [11], in [12], in [14] and in test [16] was “inactive” throughout.

Values taken from PubChem BioAssay (Tox21).
